According to PubChem BioAssay AID1476 (National Center for Advancing Translational Sciences (NCATS), 2009):
In all, about 200,000 compounds went through this assay and about 4,500 (2.2%) were called active. Inconclusive results (about 12%) are left out. Calls come from the whole dose curve; as a rule, active = well fitted inhibition curve with a large enough effect; inconclusive = small, poorly fitted or top-dose-only effect, or effect the other way; inactive = flat fitted curve, though single readings scatter. Only a selection was taken, and actives are over-represented in it overall.
Note: nearly all actives have a fitted effect of over 40% in size.
Potency is the fitted concentration of half-maximal effect.

These molecules were tested against Cruzipain (Trypanosoma cruzi) (UniProt P25779) (assay: qHTS Assay for Promiscuous and Specific Inhibitors of Cruzain (without detergent)). Conditions: purified cruzain, Z-FR-AMC fluorescence, no detergent.
Chain of Cruzipain (Trypanosoma cruzi) (P25779 123-467 limits assumed): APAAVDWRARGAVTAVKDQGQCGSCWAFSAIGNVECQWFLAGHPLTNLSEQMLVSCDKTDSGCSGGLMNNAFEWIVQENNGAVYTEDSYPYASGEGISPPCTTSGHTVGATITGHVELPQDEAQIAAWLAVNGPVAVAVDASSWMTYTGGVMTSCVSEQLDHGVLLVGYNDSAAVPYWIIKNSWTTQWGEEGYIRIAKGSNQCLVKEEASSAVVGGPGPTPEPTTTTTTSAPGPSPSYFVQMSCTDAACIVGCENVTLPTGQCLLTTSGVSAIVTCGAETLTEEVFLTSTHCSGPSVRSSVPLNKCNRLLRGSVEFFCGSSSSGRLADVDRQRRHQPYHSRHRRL
Description: Cruzain is a cysteine protease from the tropical parasite Trypanosoma cruzi. Dual qHTS experiment was performed against the NCGC compound collection in order to 1) identify novel inhibitors of the enzyme and 2) profile the compound collection for promiscuous inhibitors operating via colloidal aggregation (by performing detergent-free and detergent-containing comparison screens). Cruzain was assayed by the use of fluorogenic coumarin-based substrate Z-FR-AMC: proteolytic cleavage releases AMC, whose fluorescence is measured at 360 nm excitation and 450 nm emission. Purified cruzain was supplied by the labs of Prof. James McKerrow and Brian Shoichet, UC San Francisco.
This assay had 0.00005% Triton X-100 concentration. See also releated assay "qHTS Assay for Promiscuous and Specific Inhibitors of Cruzain (with detergent)" with 0.01% Triton X-100.
See following references for additional details:
Assay Provider: Shoichet, Brian; University of California, San Fancisco
Screening Center PI: Austin, C.P.
Screening Center: NIH Chemical Genomics Center [NCGC]
Buffer: 100 mM Sodium Acetate, pH 5.5, 5 mM DTT, Triton X-100 concentration: 0.01%.
Buffer in columns 3 and 4 as negative control (no enzyme).
Substrate solution: 2 uM final concentration of Z-FR-AMC (catalog number I-1160, Bachem) dispensed throughout the plate.
Enzyme: 1.5 nM Cruzain final concentration in columns 1, 2, 5-48. Column 1 is neutral (100% activity). Column 2 contained titration of covalent inhibitor K11777, starting concentration 1 mM, then 1:2 dilution in duplicate).
Three uL of enzyme or buffer were dispensed to 1536-well Greiner black solid bottom plates. Compounds and controls (23 nL) were transferred via Kalypsys PinTool. The plates were incubated for 15 min at room temperature, and then 1 uL of substrate solution was added to start the reaction. The plates were immediately transferred to and read 4 times every 30 seconds for 2 min on ViewLux High-throughput CCD imager (Perkin-Elmer) using 360 nm excitation and 450 nm emission fluorescence protocol. The fluorescence intensity difference between the third and the first time points (time lapse of 60 seconds) was used to compute reaction progress.
With Cc1ccc(C2C=C(c3ccc(Cl)cc3)Nc3nc(NC(=O)CCC(=O)O)nn32)cc1 (stereo not drawn) the max response, negative = inhibition was -6.04% (inactive).
CC(=C1C(=O)c2ccccc2C1=O)N1CCN(c2ccccn2)CC1 was tested, and the max response, negative = inhibition was -6.99% (inactive).
With O=C(Nc1ccccc1)c1ccc2c(c1)OCO2 the max response, negative = inhibition was 1.37% (inactive).
With CC(=O)c1ccc2c(ccc3ccccc32)c1 the max response, negative = inhibition was 6.49% (inactive).
Cc1ccc(C)c(S(=O)(=O)c2nnn3c2nc(N2CCOCC2)c2sccc23)c1 was tested, and the max response, negative = inhibition was 0.86% (inactive).
In the case of Cc1ccc(C(=O)Nc2nnc(-c3ccncc3)s2)o1, the max response, negative = inhibition was -16.9% (inactive).
For Cc1ccc(C(=O)c2c(NC(=O)c3ccccc3)sc(C)c2C)cc1, the max response, negative = inhibition was -26.9% (inactive).
O=C(c1cn(-c2ccccc2)nc1-c1cccnc1)N1CCCCC1 was tested, and the max response, negative = inhibition was -0.942% (inactive).
COc1cc(OC)c2c(-c3cccc(-c4cccc(N)c4)c3)cc(=O)oc2c1 was tested, and the Potency was 11.2 µM (active).
With CCCCN(C)CCCNC(=O)CN1N=C(c2ccc(OC)cc2)CCC1=O the max response, negative = inhibition was 2.7% (inactive).
With O=C(NC(=S)Nc1cc(C(F)(F)F)ccc1N1CCOCC1)c1ccc(-c2cccc(Cl)c2)o1 the Potency was 10 µM (active).
For COc1ccc(C2CC(c3ccccc3)=NN2C(=O)c2ccc(Cl)c([N+](=O)[O-])c2)cc1 (stereo not drawn), the Potency was 10 µM (active).
With Clc1ccccc1-c1cc(NCCN2CCOCC2)ncn1 the max response, negative = inhibition was -3.09% (inactive).
With C/C(=N\Nc1nc2ccccc2[nH]1)c1cccs1 the Potency was 25.1 µM (active).
In the case of O=C(Cn1ncc2c3ccccc3n(Cc3ccccc3)c2c1=O)NC1CCCCCC1, the max response, negative = inhibition was 10.4% (inactive).
For CCCCCCC(=O)Nc1nc(C)c(-c2csc(Nc3cccc(OC)c3)n2)s1, the Potency was 10 µM (active).
For Cc1ccc(Nc2nnc(SCc3ccccc3)s2)cc1, the max response, negative = inhibition was -12.9% (inactive).
For COc1ccc(-c2c3c(=O)n(C)c(=O)n(C)c3cn2NC(C)=O)cc1, the max response, negative = inhibition was -4.34% (inactive).
With Cc1ccc(CCC(=O)Nc2ncc(Cc3cc(Cl)ccc3Cl)s2)o1 the Potency was 25.1 µM (active).
With CC(=O)N1CCCc2ccc(NS(=O)(=O)c3ccc(F)cc3F)cc21 the max response, negative = inhibition was 8.5% (inactive).
With COc1cc(CNCCSc2nnnn2C)ccc1OCc1ccc(Cl)cc1Cl the max response, negative = inhibition was 8.01% (inactive).
In the case of COc1ccc(-c2cc(NCc3ccc(F)cc3)n3cnnc3n2)cc1, the max response, negative = inhibition was 6.65% (inactive).
For COC(=O)c1ccc(C2NC(=O)NC(C)=C2C(=O)N(C)C)cc1 (stereo not drawn), the max response, negative = inhibition was -7.98% (inactive).
For COc1ccc(S(=O)(=O)N(C)CC(=O)Nc2ccc3c(c2)OCCO3)cc1OC, the max response, negative = inhibition was -3.41% (inactive).
COc1ccccc1-c1cc(C(F)(F)F)nc(S(=O)(=O)CCCC(=O)Nc2cc(C)ccc2O)n1 was tested, and the max response, negative = inhibition was -0.825% (inactive).
N#C/C(=C(/O)Cc1cccc2ccccc12)c1nc2ccccc2s1 was tested, and the Potency was 12.6 µM (active).
For CCCOC(=O)c1c(NC(=O)c2cc3nc(-c4ccc(OC)cc4)cc(C(F)(F)F)n3n2)sc2c1CCCC2, the max response, negative = inhibition was 3.32% (inactive).
With CC(C)(C)n1nnnc1C(c1ccc2ncccc2c1)N1CCSCC1 (stereo not drawn) the Potency was 7.94 µM (active).
In the case of O=C(/C=C/Nc1ccccc1)c1cnc(-c2ccccc2)s1, the Potency was 12.6 µM (active).
For CS(=O)(=O)c1ccc(-c2nnc(NC(=O)c3ccc4c(c3)OCCO4)o2)cc1, the max response, negative = inhibition was 0.217% (inactive).
In the case of O=S(=O)(c1ccc(Cl)cc1)c1nnn2c1nc(NC1CCCC1)c1sccc12, the max response, negative = inhibition was 1.8% (inactive).
In the case of CCn1c(/C=N/NC(=O)c2ccc(OC)cc2)nc2ccccc21, the max response, negative = inhibition was -22.8% (inactive).
With CCc1cccc(NC(=O)CN(c2ccc(C)c(C)c2)S(=O)(=O)c2ccsc2C(=O)OC)c1 the max response, negative = inhibition was -9.83% (inactive).
For Cn1c(=O)cc(OCC(=O)N2CCN(c3ccccc3)CC2)c2ccccc21, the max response, negative = inhibition was 3.14% (inactive).
In the case of CCOc1cccc(C(=O)Nc2nnc(-c3cccs3)s2)c1, the Potency was 15.8 µM (active).
In the case of Cc1c(C(=O)N2CCCC2)oc2c1-c1nn(CC(=O)NCc3ccc(OC(C)C)cc3)cc1CC2, the max response, negative = inhibition was 21.1% (inactive).
Cc1cc(C(=O)CSc2nc(N)cc(=O)[nH]2)c(C)n1CCc1ccc(Cl)cc1 was tested, and the Potency was 12.6 µM (active).
With Cc1cn(C)c(CC(=O)NCc2ccccc2)c1C(=O)O the max response, negative = inhibition was -3.27% (inactive).
For Cc1cccc(-n2c(SCC(N)=O)nc3c(oc4ccccc43)c2=O)c1, the max response, negative = inhibition was -3.27% (inactive).
In the case of O=C(NCc1ccc(Cl)cc1)c1ccc2c(c1)nnn2C1CCCC1, the max response, negative = inhibition was -10.2% (inactive).
With Cc1ccc(CCNC(=O)C2CCN(c3nnc(-n4cccc4CNc4ccc(C)cc4)s3)CC2)cc1 the max response, negative = inhibition was -8.42% (inactive).
Cc1cc2c(c(=O)n1Cc1ccco1)C(c1ccccc1)C(C#N)=C(N)O2 (stereo not drawn) was tested, and the max response, negative = inhibition was -4.14% (inactive).
For COc1ccc(CNC(=O)c2ccc3c(c2)nc2n3CCOC2)c(OC)c1, the max response, negative = inhibition was -7.25% (inactive).
COc1ccc(CNC(=O)c2cc3c(=O)[nH]c4ccccc4c3s2)cc1 was tested, and the max response, negative = inhibition was -0.0351% (inactive).
For O=C(NCCS(=O)(=O)N1CCN(c2ccc(F)cc2)CC1)c1ccccc1Br, the max response, negative = inhibition was -13% (inactive).
With Cc1csc2nc(COC(=O)c3ccccc3NC(=O)c3ccccc3Cl)cc(=O)n12 the max response, negative = inhibition was -1.98% (inactive).
With COc1cccc(NC(=O)c2csnn2)c1 the max response, negative = inhibition was -5.7% (inactive).
With COc1ccc(C(=O)Nc2ncc3c(n2)-c2ccccc2CC3)cc1 the max response, negative = inhibition was -8% (inactive).
For Cc1ccc(NC2(C#N)C(=O)Nc3ccccc32)cc1 (stereo not drawn), the max response, negative = inhibition was -4.74% (inactive).
In the case of COc1ccc(/C=C(/CC(=O)Nc2ccc(C)cc2)c2nc3ccccc3s2)cc1, the Potency was 31.6 µM (active).
COc1cc2nc(SCc3ccc(F)cc3)n3nc(CCn4c(C)nc5ccccc54)nc3c2cc1OC was tested, and the max response, negative = inhibition was -7.57% (inactive).
In the case of CCOC(=O)c1ccc(NC(=O)CCn2c(=O)oc3ccccc32)cc1, the max response, negative = inhibition was -3.92% (inactive).
In the case of CCc1ccc(-c2cc(C(=O)NCc3ccco3)c3ccccc3n2)s1, the max response, negative = inhibition was -8.4% (inactive).
In the case of CCc1ccccc1NC(=O)c1cc(-c2ccc3c(c2)OCO3)on1, the max response, negative = inhibition was -1.06% (inactive).
For COc1ccc(F)cc1S(=O)(=O)Nc1ccc2c(c1)OCO2, the max response, negative = inhibition was 9.18% (inactive).
With Cc1cccc(Cn2c(=O)n(CCC(=O)NCCc3ccc(Cl)cc3)c(=O)c3sccc32)c1 the max response, negative = inhibition was 0.837% (inactive).
With NS(=O)(=O)c1ccc(CCNC(=O)CCCCCn2c(=O)[nH]c3ccccc3c2=O)cc1 the max response, negative = inhibition was -15.6% (inactive).
For CCOC(=O)C1CCCN(C(=O)c2ccc(-n3ccc4ccccc43)s2)C1 (stereo not drawn), the max response, negative = inhibition was 13.4% (inactive).
With CCc1ccc(NC(=O)CSc2nc3c([nH]c4ccccc43)c(=O)n2-c2cccc(OC)c2)cc1 the Potency was 12.6 µM (active).
For COC(=O)c1cc(NC(=O)c2sc3ccccc3c2Cl)cc(C(=O)OC)c1, the max response, negative = inhibition was -7.2% (inactive).
For Cc1ccccc1CN1CCC(CNC(=O)c2cc3ccc4cccnc4c3[nH]2)CC1, the max response, negative = inhibition was -9.74% (inactive).
For Cc1nc(C)c(-c2csc(NCCc3ccccc3)n2)s1, the max response, negative = inhibition was -11.5% (inactive).
For COc1ccc(Nc2cc(=O)oc3ccccc23)cc1, the max response, negative = inhibition was -23.8% (inactive).
In the case of Cc1ccc(-n2c(/C=C/c3cccc(C(F)(F)F)c3)nc3ccccc3c2=O)cc1, the max response, negative = inhibition was -0.135% (inactive).
With Cc1ccc(S(=O)(=O)n2cnc3ccccc32)c(C)c1 the max response, negative = inhibition was 3.08% (inactive).
With CNc1nc(SC)nc(N(C#N)CC(=O)OC)n1 the Potency was 25.1 µM (active).
With CCOc1ccc(Nc2nc3c(S(=O)(=O)c4cccc(Cl)c4)nnn3c3ccsc23)cc1 the max response, negative = inhibition was 3.27% (inactive).
In the case of CCS(=O)(=O)N1CCc2cc(C(=O)N3CCN(c4ccccc4OC)CC3)ccc21, the max response, negative = inhibition was -11.9% (inactive).
Cc1ccc(NC(=O)c2cc3cc(C)ccc3n2C)cc1 was tested, and the max response, negative = inhibition was -3.53% (inactive).
COc1ccc(CCNC(=O)CCCn2c(=O)c3ccccc3n(Cc3ccc(C)cc3)c2=O)cc1OC was tested, and the max response, negative = inhibition was -4.62% (inactive).
With Cc1cc(Br)ccc1NC(=O)Cn1cnc2sc(C)c(S(=O)(=O)N3CCN(C)CC3)c2c1=O the max response, negative = inhibition was -2.69% (inactive).
For O=C(Cc1ccc(-c2ccccc2)cc1)NC(c1ccccc1)c1ccccc1, the Potency was 25.1 µM (active).
With Cc1ccc(Nc2nc(-c3sc(NC(=O)c4ccccc4)nc3C)cs2)cc1 the Potency was 31.6 µM (active).
With COc1ccc(C(=O)NNC(=S)NC(=O)c2ccccc2[N+](=O)[O-])cc1 the max response, negative = inhibition was -1.55% (inactive).
In the case of Cc1ccc(OCC(=O)OCc2cc(=O)n3nc(C4CC4)sc3n2)cc1C, the max response, negative = inhibition was -7.58% (inactive).
In the case of Cc1ccc(Oc2ccc3c(c2)C(=O)N(c2cccc4cccnc24)C3=O)cc1, the Potency was 25.1 µM (active).
In the case of Cc1ccc2nc(S(=O)(=O)O)[nH]c2c1, the max response, negative = inhibition was -1.87% (inactive).
In the case of O=C(Cn1c(=O)n(-c2ccc(F)cc2)c(=O)c2sc3ccccc3c21)NC1CCCC1, the max response, negative = inhibition was -5.91% (inactive).
In the case of Cc1ccc(-c2nc(SCc3ccc(Br)cc3)n3[nH]c(=O)cc3n2)cc1, the max response, negative = inhibition was -0.81% (inactive).
For O=C(CCc1nc(CN2CCN(S(=O)(=O)c3ccc(Br)cc3)CC2)no1)N1CCCCC1, the max response, negative = inhibition was 27% (inactive).
CCOC(=O)c1sc(NC(=O)CSc2nc3c(c(=O)n2-c2ccccc2)SCC3)c(C(=O)OCC)c1C was tested, and the max response, negative = inhibition was -25.7% (inactive).
With CC1=C(c2ccc(F)cc2)S(=O)(=O)N=C1N1CCC(C(=O)NCCc2ccccc2C)CC1 the max response, negative = inhibition was -2.21% (inactive).
In the case of COC(=O)c1cn(-c2ccccc2)nc1-c1cccnc1, the max response, negative = inhibition was 10.9% (inactive).
With CC1CCN(c2nc3ccc(C(=O)N4CCN(c5ccccc5)CC4)cc3s2)CC1 the max response, negative = inhibition was -2.72% (inactive).
In the case of Cc1ccc(/C=N/NC(=O)C2=NNC(c3ccccc3)(c3ccccc3)C2)c(O)c1, the Potency was 20 µM (active).
For Cc1nc(SCCOc2ccc(Cl)cc2)[nH]c(=O)c1Cc1ccccc1, the max response, negative = inhibition was -8.31% (inactive).
In the case of Cc1nc(Nc2ccc3c(c2)OCCO3)c2nnn(Cc3ccccc3Cl)c2n1, the max response, negative = inhibition was -5.56% (inactive).
With CCOc1ccc(CNC(=O)Cn2cc3c(n2)-c2c(oc(C(=O)N4CCCC4)c2C)CC3)cc1 the max response, negative = inhibition was 23.3% (inactive).
